From the supplement of paper PMC10849652
Targets with a hit are over-represented here; the source holds about 7,900 in all. About 0.6% of all pairs of compound and target were hits. A number with no mark means an inactive call.

Tests used:
Assay in all cases: log2 fold change, soluble protein after heating vs DMSO (PISA); higher = thermal stabilisation; K562 cells, 10 uM, 30 min; active = over 0.2 and 3.5 SD of the protein, either way, in both replicates (recomputed)
erlotinib = compound: C#Cc1cccc(Nc2ncnc3cc(OCCOC)c(OCCOC)cc23)c1 [erlotinib]
In short: (§1)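 Values are thermal stability changes relative to control samples and are taken from duplicates. They are stated as log2 fold changes. Before quantification by TMTpro 16plex LC-MS/MS with equalised channel sums, K562 cells at 2×10^6 cells/mL were treated with 10 μM compound for 30 min, heated in aliquots for 3 min across 48°C-58°C, pooled, extracted in PBS with 0.5% NP-40 at 4°C, and centrifuged at 21,000xg for 90 min to give the soluble supernatant.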

[1] = compound: C/C(=N\NC(=O)C1=CC(=CC=C1)S(=O)(=O)N2CCOCC2)/C3=C(C=CC(=C3)Cl)O
In short: as §1

[2] = compound: C1=CC(=C(C=C1Cl)C2=NC3=NC=CN=C3C(=N2)NC4=CC=NC=C4)F
In short: as §1

[3] = compound: C1=CC(=CC=C1C2=NC3=C(N2)C=C(C=C3)C(=O)N)OC4=CC=C(C=C4)Cl
In short: as §1

[4] = compound: C1=CC2=C(C=CC(=C2)/C=C\3/C(=O)NC(=NCC4=CC=CS4)S3)N=C1
In short: as §1

[5] = compound: C1=CC2=NC=CN=C2C=C1/C=C/3\C(=O)NC(=O)S3
In short: as §1

[6] = compound: C1=CC=C(C=C1)C2=NC(=C(N2)C3=CC=NC=C3)C4=CC(=C(C=C4)Cl)O
In short: as §1

[7] = compound: C1=CC=C2C(=C1)C3=NNC4=CC=CC(=C43)C2=O
In short: as §1

[8] = compound: C1CCN(C1)C(=O)NC2=CC=CC(=C2)NC3=NC=C(C(=N3)NCCC4=CN=CN4)Br
In short: as §1

[9] = compound: C1CN(CCC1(CC2=CC=C(C=C2)Cl)N)C3=NC=NC4=C3C=CN4
In short: as §1

IRAK-1-4 Inhibitor I = compound: C1COCCN1CCN2C3=CC=CC=C3N=C2NC(=O)C4=CC(=CC=C4)[N+](=O)[O-] [IRAK-1-4 Inhibitor I]
In short: as §1

ibrutinib = compound: C=CC(=O)N1CCC[C@@H](n2nc(-c3ccc(Oc4ccccc4)cc3)c3c(N)ncnc32)C1 [ibrutinib]
In short: as §1

[10] = compound: CC(=O)c1cnc2ccc(-c3cc(Cl)c(O)c(Cl)c3)nc2c1N[C@H]1CC[C@H](CN(C)C)CC1
In short: as §1

ralimetinib = compound: CC(C)(C)Cn1c(N)nc2ccc(-c3[nH]c(C(C)(C)C)nc3-c3ccc(F)cc3)nc21 [ralimetinib]
In short: as §1

[11] = compound: CC(C)(O)CC(=O)NCCn1ccc2ncnc(Nc3ccc(Oc4cccc(C(F)(F)F)c4)c(Cl)c3)c21
In short: as §1

[12] = compound: CC(C)C1=C2N=C(C=C(N2N=C1)NCC3=CC=CC=C3)NCCCCCCN
In short: as §1

[13] = compound: CC(C)C[C@@H](C=O)NC(=O)[C@H](CC(C)C)NC(=O)[C@H](CC(C)C)NC(=O)OCc1ccccc1
In short: as §1

pinometostat = compound: CC(C)N(C[C@H]1O[C@@H](n2cnc3c(N)ncnc32)[C@H](O)[C@@H]1O)[C@H]1C[C@@H](CCc2nc3cc(C(C)(C)C)ccc3[nH]2)C1 [pinometostat]
In short: as §1

[14] = compound: CC1=C(C(CC(=O)N1)C2=CC=C(C=C2)C(F)(F)F)C(=O)NC3=C(C=C4C(=C3)C=NN4)F
In short: as §1

[15] = compound: CC1=C(C2=C(C=C1)C(=O)C3=CC=CC=C3N2CCCN)C
In short: as §1

Sequence of UniProt Q9H8Y5 (Q9H8Y5 whole entry, looked up): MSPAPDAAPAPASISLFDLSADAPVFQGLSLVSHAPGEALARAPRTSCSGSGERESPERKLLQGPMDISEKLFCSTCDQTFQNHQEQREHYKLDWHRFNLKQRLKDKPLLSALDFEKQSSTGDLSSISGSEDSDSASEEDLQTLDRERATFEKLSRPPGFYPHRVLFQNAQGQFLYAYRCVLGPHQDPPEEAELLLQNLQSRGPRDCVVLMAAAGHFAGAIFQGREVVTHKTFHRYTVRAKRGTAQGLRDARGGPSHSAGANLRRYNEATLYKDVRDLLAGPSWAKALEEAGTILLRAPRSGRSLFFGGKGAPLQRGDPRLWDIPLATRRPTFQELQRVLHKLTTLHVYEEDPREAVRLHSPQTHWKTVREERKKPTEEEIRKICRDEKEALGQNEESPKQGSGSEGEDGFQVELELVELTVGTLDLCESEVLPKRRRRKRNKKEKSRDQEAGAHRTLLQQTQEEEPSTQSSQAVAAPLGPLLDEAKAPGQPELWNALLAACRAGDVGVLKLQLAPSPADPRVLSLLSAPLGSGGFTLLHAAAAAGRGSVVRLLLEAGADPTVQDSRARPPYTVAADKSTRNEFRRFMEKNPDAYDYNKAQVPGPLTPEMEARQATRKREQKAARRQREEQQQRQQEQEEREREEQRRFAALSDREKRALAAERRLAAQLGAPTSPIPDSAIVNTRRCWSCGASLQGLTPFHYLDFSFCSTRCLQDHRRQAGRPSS
Sequence of UniProt P08758 (P08758 whole entry, looked up): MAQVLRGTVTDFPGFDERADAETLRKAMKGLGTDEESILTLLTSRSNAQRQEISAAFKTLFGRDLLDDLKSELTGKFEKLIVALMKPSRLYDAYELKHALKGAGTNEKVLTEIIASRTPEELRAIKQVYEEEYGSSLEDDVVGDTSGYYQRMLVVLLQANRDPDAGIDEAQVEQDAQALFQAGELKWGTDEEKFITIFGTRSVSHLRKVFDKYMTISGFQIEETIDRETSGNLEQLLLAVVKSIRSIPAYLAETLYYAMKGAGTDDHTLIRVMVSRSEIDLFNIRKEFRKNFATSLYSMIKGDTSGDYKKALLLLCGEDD
Sequence of UniProt Q8N2F6 (Q8N2F6 whole entry, looked up): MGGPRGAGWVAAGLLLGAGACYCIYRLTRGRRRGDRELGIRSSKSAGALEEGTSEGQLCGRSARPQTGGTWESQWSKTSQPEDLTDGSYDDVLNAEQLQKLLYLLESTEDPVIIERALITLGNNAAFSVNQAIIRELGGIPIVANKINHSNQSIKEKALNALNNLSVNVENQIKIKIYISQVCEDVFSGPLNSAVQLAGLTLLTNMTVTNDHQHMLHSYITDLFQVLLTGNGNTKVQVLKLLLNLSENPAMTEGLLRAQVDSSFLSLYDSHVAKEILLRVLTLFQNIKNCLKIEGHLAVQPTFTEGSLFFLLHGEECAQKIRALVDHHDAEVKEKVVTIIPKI
Sequence of UniProt Q96CW1 (Q96CW1 whole entry, looked up): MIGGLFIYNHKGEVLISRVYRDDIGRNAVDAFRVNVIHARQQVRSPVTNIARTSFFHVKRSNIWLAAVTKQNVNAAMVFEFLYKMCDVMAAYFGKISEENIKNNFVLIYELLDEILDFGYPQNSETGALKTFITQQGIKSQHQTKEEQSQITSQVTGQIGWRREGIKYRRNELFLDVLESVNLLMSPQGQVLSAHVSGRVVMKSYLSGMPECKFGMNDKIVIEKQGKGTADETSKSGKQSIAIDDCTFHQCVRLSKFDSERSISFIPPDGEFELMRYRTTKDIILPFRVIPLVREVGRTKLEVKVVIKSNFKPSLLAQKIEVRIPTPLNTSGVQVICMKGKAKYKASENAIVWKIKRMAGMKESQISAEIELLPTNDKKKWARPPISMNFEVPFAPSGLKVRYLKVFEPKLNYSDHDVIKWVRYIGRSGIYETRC
Sequence of UniProt P56385 (P56385 whole entry, looked up): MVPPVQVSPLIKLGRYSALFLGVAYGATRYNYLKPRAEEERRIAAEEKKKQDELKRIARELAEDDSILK
Sequence of UniProt O15440 (O15440 whole entry, looked up): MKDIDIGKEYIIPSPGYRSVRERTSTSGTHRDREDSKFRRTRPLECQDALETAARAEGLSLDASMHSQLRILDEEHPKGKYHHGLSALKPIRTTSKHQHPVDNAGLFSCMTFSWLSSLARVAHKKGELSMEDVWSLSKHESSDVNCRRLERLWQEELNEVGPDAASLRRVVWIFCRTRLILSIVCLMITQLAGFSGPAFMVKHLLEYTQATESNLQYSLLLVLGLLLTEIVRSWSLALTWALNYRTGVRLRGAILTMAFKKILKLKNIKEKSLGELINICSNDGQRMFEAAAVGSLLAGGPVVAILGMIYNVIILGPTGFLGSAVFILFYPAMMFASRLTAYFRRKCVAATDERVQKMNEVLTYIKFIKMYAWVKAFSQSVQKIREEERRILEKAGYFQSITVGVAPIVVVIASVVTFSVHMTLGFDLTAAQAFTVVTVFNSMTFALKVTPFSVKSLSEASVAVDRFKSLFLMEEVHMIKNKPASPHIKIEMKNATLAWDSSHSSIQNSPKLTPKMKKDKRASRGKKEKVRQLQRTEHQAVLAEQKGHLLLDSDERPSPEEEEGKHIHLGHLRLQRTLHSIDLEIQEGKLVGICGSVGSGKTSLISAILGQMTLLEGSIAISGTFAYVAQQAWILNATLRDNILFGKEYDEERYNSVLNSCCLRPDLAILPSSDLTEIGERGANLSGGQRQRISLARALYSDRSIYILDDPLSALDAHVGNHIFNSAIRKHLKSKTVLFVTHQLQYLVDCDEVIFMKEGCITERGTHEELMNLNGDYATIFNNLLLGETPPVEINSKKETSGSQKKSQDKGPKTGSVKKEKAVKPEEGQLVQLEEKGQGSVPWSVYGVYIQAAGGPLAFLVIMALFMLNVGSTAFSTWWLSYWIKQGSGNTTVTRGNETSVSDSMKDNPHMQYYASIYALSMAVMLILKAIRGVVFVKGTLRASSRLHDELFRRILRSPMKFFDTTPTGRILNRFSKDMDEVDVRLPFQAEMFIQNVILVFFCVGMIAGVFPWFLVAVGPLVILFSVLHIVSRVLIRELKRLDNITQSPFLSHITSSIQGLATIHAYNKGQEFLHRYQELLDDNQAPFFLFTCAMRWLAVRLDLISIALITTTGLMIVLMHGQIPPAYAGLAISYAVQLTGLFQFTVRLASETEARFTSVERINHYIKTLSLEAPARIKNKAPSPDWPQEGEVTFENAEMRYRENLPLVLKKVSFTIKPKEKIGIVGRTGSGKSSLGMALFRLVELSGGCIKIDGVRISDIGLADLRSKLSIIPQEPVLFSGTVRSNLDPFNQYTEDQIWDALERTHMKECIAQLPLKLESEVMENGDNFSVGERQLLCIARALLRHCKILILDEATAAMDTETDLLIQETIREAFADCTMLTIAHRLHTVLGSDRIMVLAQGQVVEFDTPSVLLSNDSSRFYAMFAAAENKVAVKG
Sequence of UniProt O95782 (O95782 whole entry, looked up): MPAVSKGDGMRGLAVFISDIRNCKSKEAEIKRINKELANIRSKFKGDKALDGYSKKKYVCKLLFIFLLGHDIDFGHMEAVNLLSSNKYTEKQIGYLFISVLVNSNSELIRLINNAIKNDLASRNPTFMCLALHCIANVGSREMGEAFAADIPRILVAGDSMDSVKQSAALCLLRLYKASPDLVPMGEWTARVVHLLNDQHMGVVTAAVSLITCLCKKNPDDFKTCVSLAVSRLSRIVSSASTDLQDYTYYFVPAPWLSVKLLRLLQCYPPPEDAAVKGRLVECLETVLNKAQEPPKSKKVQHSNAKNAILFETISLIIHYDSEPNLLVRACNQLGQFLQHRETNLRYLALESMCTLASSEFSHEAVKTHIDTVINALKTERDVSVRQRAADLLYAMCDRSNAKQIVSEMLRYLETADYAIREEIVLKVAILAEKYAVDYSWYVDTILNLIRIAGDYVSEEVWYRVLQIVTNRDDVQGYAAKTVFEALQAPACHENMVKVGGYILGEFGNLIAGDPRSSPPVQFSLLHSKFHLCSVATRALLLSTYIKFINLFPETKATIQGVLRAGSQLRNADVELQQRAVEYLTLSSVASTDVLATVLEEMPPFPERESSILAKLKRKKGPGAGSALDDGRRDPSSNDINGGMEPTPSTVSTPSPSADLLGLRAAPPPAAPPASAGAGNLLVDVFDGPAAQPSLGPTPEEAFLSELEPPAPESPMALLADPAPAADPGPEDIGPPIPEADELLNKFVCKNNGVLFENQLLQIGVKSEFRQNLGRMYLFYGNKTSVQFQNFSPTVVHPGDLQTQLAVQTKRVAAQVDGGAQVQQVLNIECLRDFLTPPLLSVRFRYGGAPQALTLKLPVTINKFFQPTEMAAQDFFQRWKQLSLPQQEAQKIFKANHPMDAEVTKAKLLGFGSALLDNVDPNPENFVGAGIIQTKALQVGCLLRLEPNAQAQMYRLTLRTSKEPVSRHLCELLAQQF

Target	log2 fold change (erlotinib)	log2 fold change [1]	log2 fold change [2]	log2 fold change [3]	log2 fold change [4]	log2 fold change [5]	log2 fold change [6]	log2 fold change [7]	log2 fold change [8]	log2 fold change [9]	log2 fold change (IRAK-1-4 Inhibitor I)	log2 fold change (ibrutinib)	log2 fold change [10]	log2 fold change (ralimetinib)	log2 fold change [11]	log2 fold change [12]	log2 fold change [13]	log2 fold change (pinometostat)	log2 fold change [14]	log2 fold change [15]
ARMC10 (UniProt Q8N2F6)	-0.021	0.044	-0.092	-0.066	0.005	0.006	-0.034	0.016	0.003	-0.023	0.001	-0.018	-0.035	-0.003	-0.029	0.005	0.034	0.033	0.003	0
BMP2K (UniProt Q9NSY1)	0.079	-0.16	-0.016	-0.024	0.178	-0.042	-0.012	0.388 (active)	0.353	-0.061	0.003	0.071	0.559 (active)	0.058	-0.028	-0.027	0.085	-0.008	0.023	-0.009
ANXA5 (UniProt P08758)	-0.012	0.1	0.06	-0.039	0.009	0.002	0.013	0.038	0.022	-0.012	-0.013	-0.05	-0.019	-0.018	-0.006	-0.069	0.017	-0.026	0	0.032
ANKZF1 (UniProt Q9H8Y5)	0.142	0.032	-0.141	0	0.015	-0.108	-0.035	-0.039	0.057	-0.022	-0.052	0.031	-0.19	0.189	0	-0.065	0.192	0.136	0.034	-0.069
ATP5ME (UniProt P56385)	0.013	0.037	0.136	-0.007	0.085	0.051	0.023	0.002	-0.051	0.013	-0.003	-0.002	-0.019	-0.04	-0.044	0.031	0.011	-0.036	0.011	0.039
AP2A1 (UniProt O95782)	-0.019	0.012	-0.035	0.003	-0.041	0.003	0.057	-0.381 (active)	-0.527 (active)	-0.038	-0.054	0.01	-0.14	0.052	0.027	0.023	-0.06	0	0.01	0.081
AP2M1 (UniProt Q96CW1)	-0.067	0.006	-0.012	0.017	0.005	-0.016	0.036	-0.26 (active)	-0.367 (active)	-0.01	-0.049	0.043	-0.043	0.036	0.022	0.045	0.011	0.026	0.011	0.079
ABCC5 (UniProt O15440)	-0.027	0.035	0.064	-0.004	0.059	-0.048	-0.014	-0.071	-0.037	0.129	-0.035	-0.082	0	0.001	-0.121	0.119	0.046	0.086	0.038	0.116
